In PubChem BioAssay (Tox21):
Where “and” joins values, the source holds several entries; their conditions need not be identical. Identical values can stand only once. Inconclusive results are not listed. The source holds several records for some structures; these can differ, active in one and inactive in another. Calls of active or inactive are those of the source. Unless noted, calls follow the shape of the dose curve; as a rule, active = well fitted curve in the direction sought with a large enough effect in the repeat runs; inconclusive = weak or mixed curves; inactive = no such curve, though single readings can be large; an effect the other way counts as inactive or inconclusive.

Tests used:
[1] = qHTS assay to identify small molecule agonists of the RXR signaling pathway - cell viability counter screen (AID 1159529); also: nearly all actives have a fitted effect of over 50% in size; also: potency is read from the fitted curve at half-maximal effect
Outline: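 Cell viability is measured by CellTiter-Glo luminescence, 30 min at room temperature, in wells already read for beta-lactamase. Engineered HEK 293T cells (RXR-alpha-UAS-bla) are dosed 16 hr at 37 C. Tetraoctyl ammonium bromide serves as positive control.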

[2] = qHTS assay to identify small molecule antagonists of the retinoid acid receptor (RAR) signaling pathway - cell viability counter screen (AID 1159551); also: nearly all actives have a fitted effect of over 35% in size
Outline: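 Seed C3RL4 cells; next day add compound, then retinol to 1 uM final; incubate 6 h at 37 C; add CellTiter-Glo; read luminescence after 30 min at RT.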

[3] = qHTS assay to identify small molecule agonists of the retinoic acid receptor (RAR) signaling pathway (AID 1159553); conditions: C3RL4 RARE luciferase reporter, agonist, 6 h; activation: at 73.3 µM (top of the series) unless noted; also: potency is read from the fitted curve at half-maximal effect
Outline: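 Activation of retinol signaling was monitored via a RARE luciferase reporter in C3RL4 cells. After 6 hr compound treatment at 37 C, detection reagent was added for 30 min at room temperature before luminescence reading.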

[4] = qHTS assay to identify small molecule antagonists of the estrogen related receptor (ERR) signaling pathway - cell viability counter screen (AID 1224818);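 also: viability measured after 17.5 h of compound exposure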
Outline: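 In the same ERR cell assay, compound-treated wells (17.5 h, 37 C) were multiplexed with a fluorogenic viability reagent, CellTiter-Fluor, read after 30 min to flag cytotoxic substances.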

[5] = qHTS assay to identify small molecule antagonists of the estrogen related receptor (ERR) signaling pathway (AID 1224819;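 also: luminescence from an ERR-driven luciferase reporter measured with One-Glo reagent; nearly all actives have a fitted effect of over 50% in size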)
Outline: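 qHTS in ERR cells, 2,000/well, 1536 format. Cpd (DMSO) added after 6 h settle, 18 h 37 C. One-Glo luminescence, 30 min RT.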

[6] = qHTS assay to identify small molecule agonists of the estrogen related receptor (ERR) signaling pathway (AID 1224820)
Outline: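 ERR reporter cell line (from NTP), 2,000 cells/well, incubated 6 h before compound addition, then 18 h at 37 C. Luminescence measured 30 min after One-Glo reagent at room temperature.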

[7] = tested on: estrogen-related receptor alpha (ERRalpha) with PGC-1alpha coactivator, human; test: qHTS assay to identify small molecule antagonists of the estrogen related receptor signaling pathway with the pleiotropic PPARgamma coactivator (PGC) (AID 1224821; calls by dose curve;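 also: lower luminescence signal means antagonism of PGC/ERR signalling; nearly all actives have a fitted effect of over 50% in size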)
Outline: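 PGC/ERR reporter cell line, plated 6 h before compound addition, then exposed 18 h at 37 °C. Luciferase activity read by luminescence 30 min after One-Glo addition; decrease indicates antagonism.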

[8] = qHTS assay to identify small molecule agonists of the estrogen related receptor signaling pathway with the pleiotropic PPARgamma coactivator (PGC) (AID 1224823)
Outline: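 PGC/ERR reporter cells seeded 6 h, then exposed to compounds (23 nL in DMSO) for 18 h at 37 C. One-Glo luciferase luminescence read after 30 min at room temperature.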

[9] = qHTS assay to identify small molecule antagonists of the estrogen related receptor (ERR) signaling pathway from Tox21 library - cell viability counter screen (AID 1224834); also: nearly all actives have a fitted effect of over 30% in size; also: potency is read from the fitted curve at half-maximal effect
Outline: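 CellTiter-Fluor fluorescence measured; ERR cells; 17.5 h compound incubation at 37 C; 30 min reagent step.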

[10] = target: Luciferin 4-monooxygenase (Photinus pyralis) (UniProt P08659); test: qHTS assay to identify small molecule inhibitors of firefly luciferase (AID 1224835); also: nearly all actives have a fitted effect of over 25% in size; also: potency is read from the fitted curve at half-maximal effect
Outline: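 Biochemical qHTS: compounds run as interplate titrations against purified firefly enzyme, with D-luciferin and ATP each at its KM concentration. Light output recorded by CCD imaging.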

[11] = qHTS assay to identify small molecule agonists of the constitutive androstane receptor (CAR) signaling pathway - cell viability counter screen (AID 1224836); also: nearly all actives have a fitted effect of over 45% in size
Outline: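 Counter screen multiplexed with the CAR reporter readout: HepG2 cells co-transfected with hCAR and the CYP2B6-2.2kb construct receive a 15-concentration compound series and 0.75 uM PK11195 (final), then CellTiter-Fluor fluorescence is read after 23 h.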

[12] = qHTS assay to identify small molecule antagonists of the constitutive androstane receptor (CAR) signaling pathway - cell viability counter screen (AID 1224837); also: nearly all actives have a fitted effect of over 45% in size
Outline: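 Using CellTiter-Fluor, viability is scored in HepG2 cells stably carrying hCAR and a 2.2kb CYP2B6 reporter after 23 hr compound exposure across 15 concentrations, with CITCO present at 50 nM.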

[13] = target: Nuclear receptor subfamily 1 group I member 3 (Homo sapiens) (UniProt Q14994); test: qHTS assay to identify small molecule antagonists of the constitutive androstane receptor (CAR) signaling pathway (AID 1224838);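 also: HepG2 cells stably expressing hCAR with CYP2B6 luciferase reporter stimulated by CITCO; nearly all actives have a fitted effect of over 40% in size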; also: potency is read from the fitted curve at half-maximal effect
Outline: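 Reporter luminescence was quantified after 24 h exposure of hCAR/CYP2B6-2.2kb double-stable HepG2 cells to compounds at 15 concentrations in the presence of 50 nM CITCO final.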

[14] = qHTS assay to identify small molecule antagonists of the estrogen related receptor signaling pathway with the pleiotropic PPARgamma coactivator (PGC) from Tox21 10K library - cell viability counter screen (AID 1224840; active = well fitted cell-killing curve with a large enough effect in the repeat runs, not every such curve was filed as active; also: nearly all actives have a fitted effect of over 40% in size)
Outline: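 Here the PGC/ERR cells serve as a cytotoxicity control: they are exposed to compounds for 17.5 hours at 37 C, and live-cell signal is quantified using CellTiter-Fluor fluorescence.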

[15] = qHTS assay to identify small molecule antagonists of the estrogen related receptor signaling pathway with the pleiotropic PPARgamma coactivator (PGC) from Tox21 10K library (AID 1224841; call rule not given here; also: actives are mostly falling curves and most rising ones were filed inactive; nearly all actives have a fitted effect of over 50% in size; also: potency is read from the fitted curve at half-maximal effect)
Outline: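 Each well held 2,000 PGC/ERR cells, pre-incubated six hours (37 C, 5% CO2). Test substances in DMSO were added by pin tool and left for 18 h at 37 C before luciferase detection by One-Glo.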

[16] = qHTS assay to identify small molecule agonists of the estrogen related receptor signaling pathway with the pleiotropic PPARgamma coactivator (PGC) from Tox21 10K library (AID 1224842); also: nearly all actives have a fitted effect of over 15% in size; also: potency is read from the fitted curve at half-maximal effect
Outline: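 PGC/ERR reporter cell line, 2,000 cells per well, incubated 6 h at 37 C before 23 nL compound in DMSO was added. After 18 h at 37 C, One-Glo luminescence read following 30 min at room temperature.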

[17] = target: Thyrotropin receptor (Homo sapiens) (UniProt P16473); test: qHTS assay to identify small molecule agonists of the thyroid stimulating hormone receptor (TSHR) signaling pathway (AID 1224843; calls by dose curve; also: nearly all actives have a fitted effect of over 45% in size; also: potency is read from the fitted curve at half-maximal effect)
Outline: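 TSHR-HEK293 cells in agonist mode, 30 min room-temperature step, then cAMP measured by competitive HTRF (cAMP-d2 with anti-cAMP cryptate) after 1 h at room temperature. Tested at 15 concentrations in triplicate.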

[18] = qHTS assay to identify small molecule agonists of the hypoxia (HIF-1) signaling pathway - cell viability counter screen (AID 1224844; calls by dose curve; also: nearly all actives have a fitted effect of over 50% in size; also: potency is read from the fitted curve at half-maximal effect)
Outline: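 Multiplexed with the HRE beta-lactamase assay, this viability read used CellTiter-Glo luminescence (30 min, RT) on HRE-bla ME-180 cells treated 17 hrs with compounds in 0.5% dialyzed FBS medium.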

[19] = qHTS assay to identify small molecule antagonists of the retinoic acid receptor (RAR) signaling pathway (AID 1159552; also: nearly all actives have a fitted effect of over 50% in size; also: potency is read from the fitted curve at half-maximal effect)
Outline: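 Quantitative HTS in C3RL4 RARE-luciferase reporter cells. Compounds were added with 1 uM (final) retinol; luminescence was read after 6 hr.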

[20] = target: Nuclear receptor subfamily 1 group I member 3 (Homo sapiens) (UniProt Q14994); test: qHTS assay to identify small molecule agonists of the constitutive androstane receptor (CAR) signaling pathway (AID 1224839); also: nearly all actives have a fitted effect of over 15% in size; also: potency is read from the fitted curve at half-maximal effect
Outline: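 A 15-concentration quantitative screen uses HepG2 cells co-transfected stably with human CAR and CYP2B6-2.2kb reporter. Treatment lasts 24 h with 0.75 uM PK11195 final present; ONE-Glo luminescence is the signal.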
% is scaled to controls: 0 for no effect and ±100 for the full control effect.

Chain of Thyrotropin receptor (Homo sapiens) (P16473 whole entry, looked up): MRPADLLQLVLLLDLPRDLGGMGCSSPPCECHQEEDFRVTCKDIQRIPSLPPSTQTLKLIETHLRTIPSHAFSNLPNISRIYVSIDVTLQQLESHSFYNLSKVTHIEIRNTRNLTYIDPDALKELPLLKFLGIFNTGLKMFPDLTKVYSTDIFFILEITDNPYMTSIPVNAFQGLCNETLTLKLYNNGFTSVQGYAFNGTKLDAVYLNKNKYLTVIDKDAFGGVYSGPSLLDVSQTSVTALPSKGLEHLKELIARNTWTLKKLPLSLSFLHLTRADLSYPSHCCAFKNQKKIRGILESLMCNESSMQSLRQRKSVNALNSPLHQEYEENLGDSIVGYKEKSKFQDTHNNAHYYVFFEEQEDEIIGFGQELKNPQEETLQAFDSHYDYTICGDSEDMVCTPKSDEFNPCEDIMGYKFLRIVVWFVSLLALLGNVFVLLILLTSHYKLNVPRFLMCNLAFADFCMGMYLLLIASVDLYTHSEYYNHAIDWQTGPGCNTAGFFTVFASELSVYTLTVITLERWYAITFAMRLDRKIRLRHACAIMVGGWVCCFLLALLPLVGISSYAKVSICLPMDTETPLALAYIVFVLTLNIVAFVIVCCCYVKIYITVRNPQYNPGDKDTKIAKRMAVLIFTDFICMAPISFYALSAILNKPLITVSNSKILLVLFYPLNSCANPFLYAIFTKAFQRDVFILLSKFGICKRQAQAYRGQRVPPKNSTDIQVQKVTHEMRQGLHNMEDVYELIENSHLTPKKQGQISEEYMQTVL
Chain of Luciferin 4-monooxygenase (Photinus pyralis) (P08659 whole entry, looked up): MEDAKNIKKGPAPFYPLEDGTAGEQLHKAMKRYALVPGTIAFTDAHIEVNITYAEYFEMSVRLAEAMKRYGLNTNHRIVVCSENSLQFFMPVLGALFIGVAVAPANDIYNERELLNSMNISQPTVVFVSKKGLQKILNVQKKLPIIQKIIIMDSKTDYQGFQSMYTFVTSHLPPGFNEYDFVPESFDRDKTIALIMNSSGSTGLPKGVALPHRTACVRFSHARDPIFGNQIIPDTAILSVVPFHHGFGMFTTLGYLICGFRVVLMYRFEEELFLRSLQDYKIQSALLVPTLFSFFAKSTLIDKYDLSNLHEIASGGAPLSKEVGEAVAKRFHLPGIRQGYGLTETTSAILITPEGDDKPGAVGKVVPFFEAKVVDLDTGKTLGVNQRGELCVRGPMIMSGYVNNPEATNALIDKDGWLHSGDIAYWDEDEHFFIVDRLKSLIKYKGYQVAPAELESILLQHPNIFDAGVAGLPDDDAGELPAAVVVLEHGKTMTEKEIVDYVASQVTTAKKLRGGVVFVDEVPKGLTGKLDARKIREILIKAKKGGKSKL
Chain of Nuclear receptor subfamily 1 group I member 3 (Homo sapiens) (Q14994 whole entry, looked up): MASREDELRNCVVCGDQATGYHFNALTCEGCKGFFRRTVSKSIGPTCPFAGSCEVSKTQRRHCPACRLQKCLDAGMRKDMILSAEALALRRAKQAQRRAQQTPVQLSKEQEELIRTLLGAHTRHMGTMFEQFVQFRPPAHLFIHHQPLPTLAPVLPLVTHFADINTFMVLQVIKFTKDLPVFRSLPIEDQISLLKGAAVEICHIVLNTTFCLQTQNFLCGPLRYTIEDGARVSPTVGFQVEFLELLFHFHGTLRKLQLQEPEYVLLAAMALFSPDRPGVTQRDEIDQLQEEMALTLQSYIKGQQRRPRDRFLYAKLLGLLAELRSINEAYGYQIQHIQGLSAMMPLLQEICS

CNC[C@H](O)c1ccc(O)c(O)c1
active: Potency [16] 1.54 µM and 1.16 µM | Potency [17] 770 nM and 2.31 µM
inactive: Potency [1] | Potency [2] | Potency [3] | outcome [4] | outcome [5] | outcome [6] | outcome [7] | outcome [8] | viability change, negative = cytotoxic [9] 2.34% [at 19 µM] | Potency [10] | Potency [11] | Potency [12] | Potency [13] | Potency [14] | Potency [15] | Potency [18]

Nc1cc([N+](=O)[O-])ccc1C(=O)O
inactive: Potency [1] | Potency [2] | Potency [19] | Potency [3] | Potency [11] | Potency [12] | Potency [13] | Potency [14] | Potency [17] | Potency [18]
active: Potency [10] 64.6 µM and 35.6 µM

Brc1nc2ccccc2s1
active: Potency [10] 39.8 µM
inactive: Potency [1] | Potency [2] | Potency [19] | Potency [3] | Potency [11] | Potency [12] | Potency [13] | Potency [14] | Potency [17] | Potency [18]

C[N+](C)(C)CCO
inactive: Potency [1] | Potency [2] | outcome [4] | Potency [9] | Potency [10] | Potency [11] | Potency [12] | Potency [13] | Potency [20] | Potency [14] | Potency [17] | Potency [18]

COC(=O)CC(=O)OC
inactive: Potency [1] | Potency [2] | Potency [19] | Potency [3] | Potency [10] | Potency [11] | Potency [12] | Potency [13] | Potency [14] | Potency [17] | Potency [18]

CN1CCOCC1
inactive: Potency [1] | Potency [2] | Potency [19] | Potency [3] | Potency [11] | Potency [12] | Potency [13] | Potency [14] | Potency [15] | Potency [16] | Potency [18]

Nc1cc(Cl)c(N)c(Cl)c1
inactive: Potency [1] | Potency [2] | Potency [19] | Potency [3] | Potency [10] | Potency [11] | Potency [12] | Potency [13] | Potency [14] | Potency [17] | Potency [18]

C[C@]12CC[C@@H]3c4ccc(O)cc4CC[C@H]3[C@@H]1CC[C@@H]2O
active: Potency [9] 30.6 µM and 43.3 µM | Potency [10] 39.8 µM and 79.6 µM
inactive: Potency [1] | Potency [2] | Potency [3] | outcome [4] | outcome [6] | outcome [7] | outcome [8] | Potency [11] | Potency [12] | Potency [13] | Potency [14] | Potency [16] | Potency [18]

CCCOCCO
inactive: Potency [1] | Potency [2] | Potency [19] | Potency [3] | Potency [10] | Potency [11] | Potency [12] | Potency [13] | Potency [20] | Potency [14] | Potency [17] | Potency [18]

C=CCCCCCCCCCC
inactive: Potency [1] | Potency [2] | Potency [19] | Potency [3] | Potency [10] | Potency [11] | Potency [12] | Potency [13] | Potency [20] | Potency [14] | Potency [18]

c1ccc2cc3ccccc3cc2c1
inactive: Potency [1] | Potency [2] | Potency [19] | Potency [10] | Potency [11] | Potency [12] | Potency [13] | Potency [14] | Potency [15] | Potency [16] | Potency [17] | Potency [18]

Oc1c(Cl)ccc(Cl)c1Cl
inactive: Potency [1] | Potency [2] | Potency [19] | Potency [3] | Potency [10] | Potency [11] | Potency [12] | Potency [13] | Potency [14] | Potency [15] | Potency [16] | Potency [18]

COc1ccc(-c2coc3cc(O)cc(O)c3c2=O)cc1
active: Potency [3] 686 nM | Potency [10] 6.38 µM and 5.03 µM | Potency [20] 15.5 µM and 27.3 µM
inactive: Potency [1] | Potency [2] | Potency [19] | Potency [11] | Potency [12] | Potency [13] | Potency [14] | Potency [17] | Potency [18]

C=C1C[C@H]2[C@@H]3C=C(C)C4=CC(=O)CC[C@]4(C)[C@H]3CC[C@]2(C)[C@@]1(OC(C)=O)C(C)=O
active: Potency [15] 31.3 µM
inactive: Potency [1] | Potency [2] | Potency [19] | Potency [3] | Potency [10] | Potency [11] | Potency [12] | Potency [13] | Potency [20] | Potency [14] | Potency [16] | Potency [18]

C[C@]12CC[C@@H]3c4ccc(O)cc4CC[C@H]3[C@@H]1CC[C@H]2O
inactive: Potency [1] | Potency [2] | Potency [3] | Potency [11] | Potency [12] | Potency [13] | Potency [14] | Potency [15] | Potency [16] | Potency [18]
inactive and 39.9 µM (active): Potency [10]
inactive and 27.3 µM (active): Potency [19]

Nc1ccc2c(c1)C(=O)c1ccccc1C2=O
active: Potency [3] 338 nM and 273 nM | Potency [10] 2.78 µM and 2.52 µM
inactive: Potency [1] | Potency [2] | Potency [19] | Potency [11] | Potency [12] | Potency [13] | Potency [14] | Potency [18]

OC[C@@H](O)[C@@H](O[C@@H]1O[C@H](CO)[C@H](O)[C@H](O)[C@H]1O)[C@H](O)[C@@H](O)CO
inactive: Potency [1] | Potency [2] | Potency [3] | Potency [9] | Potency [10] | Potency [11] | Potency [12] | Potency [13] | Potency [20] | Potency [14] | Potency [15] | Potency [16] | Potency [17] | Potency [18]

CC(=O)[C@@]1(O)CC[C@H]2[C@@H]3C[C@H](C)C4=CC(=O)C=C[C@]4(C)[C@@]3(F)[C@@H](O)C[C@@]21C
inactive: Potency [1] | Potency [2] | Potency [19] | Potency [3] | Potency [10] | Potency [11] | Potency [12] | Potency [13] | Potency [14] | Potency [15] | Potency [16] | Potency [18]

C=C[C@@]1(C)CC(=O)[C@]2(O)[C@@]3(C)[C@@H](O)CCC(C)(C)[C@@H]3[C@H](O)[C@H](OC(C)=O)[C@@]2(C)O1
inactive: Potency [2] | Potency [19] | Potency [3] | Potency [10] | Potency [11] | Potency [12] | Potency [14]
active: Potency [1] 11 µM and 7.56 µM | Potency [17] 17.2 nM and 18.8 nM | Potency [18] 38.9 µM
27.3 µM (active) and inactive: Potency [13]
